Test results as given in PubChem BioAssay (Tox21).
Where “and” joins values, the source holds several entries; their conditions need not be identical. Equal entries are not always repeated. Results filed as inconclusive are left out. A call without a number means that no potency is given here. Where a structure was tested more than once in an assay, its records may differ in their call. Calls of active or inactive are those of the source. Unless noted, calls come from the whole dose curve.

Tests used:
[1] = qHTS assay to identify small molecule agonists of the sonic hedgehog signaling (Shh) pathway (AID 1259368); note: series mostly up to about 92 µM; nearly all actives have a fitted effect of over 15% in size
Summary of the method: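 NIH/3T3-derived 3T3Gli1-Luc cells carrying a stably integrated Gli1 response element–firefly luciferase reporter were plated, left 4 hr at 37 C, then given compounds in DMSO for 24 hr. Luminescence was read 30 min after adding luciferase reagent.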

[2] = qHTS assay to identify small molecule antagonists of the sonic hedgehog signaling (Shh) pathway (AID 1259369); note: nearly all actives have a fitted effect of over 45% in size; note: potency is the fitted concentration of half-maximal effect
Summary of the method: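 NIH/3T3-derived 3T3Gli1-Luc cells with stably integrated Gli1-Luc reporter were preincubated 4hr at 37 C, then given compounds in DMSO plus Shh conditioned medium and incubated 24hr. Firefly luciferase luminescence read after 30min reagent at room temperature.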

[3] = biological target: Estrogen receptor beta (Homo sapiens) (UniProt Q92731); experiment: qHTS assay to identify small molecule agonists of the estrogen receptor beta (ER-beta) signaling pathway (AID 1259377; active = well fitted activation curve with a large enough effect in the signal ratio in the repeat runs, not every such curve was filed as active; the % refers to the signal ratio)
Sequence of Estrogen receptor beta (Homo sapiens) (Q92731 whole entry, looked up): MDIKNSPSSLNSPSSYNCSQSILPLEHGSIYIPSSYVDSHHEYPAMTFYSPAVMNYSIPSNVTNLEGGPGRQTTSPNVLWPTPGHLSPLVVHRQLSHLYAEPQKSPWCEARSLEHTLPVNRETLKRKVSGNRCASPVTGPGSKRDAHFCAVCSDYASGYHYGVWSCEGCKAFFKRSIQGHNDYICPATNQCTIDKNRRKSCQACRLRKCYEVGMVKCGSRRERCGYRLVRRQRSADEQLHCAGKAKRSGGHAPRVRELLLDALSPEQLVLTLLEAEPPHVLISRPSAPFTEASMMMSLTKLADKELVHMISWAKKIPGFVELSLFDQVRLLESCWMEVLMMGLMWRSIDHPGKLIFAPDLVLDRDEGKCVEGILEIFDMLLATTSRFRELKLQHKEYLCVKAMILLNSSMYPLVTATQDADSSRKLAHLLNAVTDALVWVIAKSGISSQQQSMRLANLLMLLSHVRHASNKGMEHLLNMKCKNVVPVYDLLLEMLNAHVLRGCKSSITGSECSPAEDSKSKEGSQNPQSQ
Summary of the method: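 Reporter cells (HEK293T, ER-beta-UAS-bla) receive compounds or DMSO after a 6 hr pre-incubation. They then incubate 16 hr at 37C/5% CO2, and fluorescence from LiveBLAzer B/G substrate is measured after 2 hours at room temperature.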

[4] = biological target: Estrogen receptor beta (Homo sapiens) (UniProt Q92731); experiment: qHTS assay to identify small molecule antagonists of the estrogen receptor beta (ER-beta) signaling pathway (AID 1259378; active = well fitted inhibition curve with a large enough effect in the signal ratio in the repeat runs, not every such curve was filed as active; the % refers to the signal ratio)
Summary of the method: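 Antagonist mode: compounds added to beta-lactamase reporter HEK293T ER-beta-UAS cells stimulated with E2 (1nM final), 16 hr at 37C. LiveBLAzer B/G FRET substrate, 2 hours room temperature, fluorescence read-out.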

[5] = qHTS assay to identify small molecule agonists of the androgen receptor (AR) signaling pathway in the presence of an antagonist - cell viability counter screen (AID 1259379; active = well fitted curve in the direction sought with a large enough effect in the repeat runs; an effect the other way counts as inactive or inconclusive; note: series mostly up to about 92 µM; nearly all actives have a fitted effect of over 25% in size)
Summary of the method: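 MDA-kb2 human breast carcinoma cells (stable MMTV-luciferase, AR/GR responsive) were seeded 3,000 cells/well, pre-incubated 5 hr at 37C without CO2, then given 3.0uM nilutamide and compounds at 15 concentrations for 16 hr. Viability was read by CellTiter-Fluor fluorescence.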

[6] = qHTS assay to identify small molecule agonists of the estrogen receptor beta (ER-beta) signaling pathway - cell viability counter screen (AID 1259380; active = well fitted curve in the direction sought with a large enough effect in the repeat runs; an effect the other way counts as inactive or inconclusive; note: nearly all actives have a fitted effect of over 30% in size)
Summary of the method: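 ER-beta-UAS-bla HEK293T cells in medium with 2% charcoal-stripped FBS were preincubated 6 hr at 37C, dosed with compound in DMSO for 16 hr, then after the bla read, CellTiter-Glo was added for 30 min at room temperature; luminescence recorded.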

[7] = qHTS assay to identify small molecule antagonists of the estrogen receptor beta (ER-beta) signaling pathway - cell viability counter screen (AID 1259382; active = well fitted curve in the direction sought with a large enough effect in the repeat runs; an effect the other way counts as inactive or inconclusive;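 note: HEK293T cells carrying ER-beta-UAS-bla reporter stimulated with estradiol; series mostly up to about 92 µM; nearly all actives have a fitted effect of over 55% in size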)
Summary of the method: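 ER-beta-UAS-bla HEK293T cells (2,000/well, 2% charcoal-stripped FBS) were pre-incubated 6 hr at 37C, then given compound plus 1nM final 17-beta-estradiol for 16 hr. Viability was read in the same wells by CellTiter-Glo luminescence after 30 min at room temperature.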

[8] = biological target: Estrogen receptor (Homo sapiens) (UniProt P03372); experiment: qHTS assay to identify small molecule agonists of the estrogen receptor alpha (ER-alpha) signaling pathway in the presence of an antagonist (AID 1259383); note: top concentration of the series differs between compounds; nearly all actives have a fitted effect of over 15% in size
Sequence of Estrogen receptor (Homo sapiens) (P03372 whole entry, looked up): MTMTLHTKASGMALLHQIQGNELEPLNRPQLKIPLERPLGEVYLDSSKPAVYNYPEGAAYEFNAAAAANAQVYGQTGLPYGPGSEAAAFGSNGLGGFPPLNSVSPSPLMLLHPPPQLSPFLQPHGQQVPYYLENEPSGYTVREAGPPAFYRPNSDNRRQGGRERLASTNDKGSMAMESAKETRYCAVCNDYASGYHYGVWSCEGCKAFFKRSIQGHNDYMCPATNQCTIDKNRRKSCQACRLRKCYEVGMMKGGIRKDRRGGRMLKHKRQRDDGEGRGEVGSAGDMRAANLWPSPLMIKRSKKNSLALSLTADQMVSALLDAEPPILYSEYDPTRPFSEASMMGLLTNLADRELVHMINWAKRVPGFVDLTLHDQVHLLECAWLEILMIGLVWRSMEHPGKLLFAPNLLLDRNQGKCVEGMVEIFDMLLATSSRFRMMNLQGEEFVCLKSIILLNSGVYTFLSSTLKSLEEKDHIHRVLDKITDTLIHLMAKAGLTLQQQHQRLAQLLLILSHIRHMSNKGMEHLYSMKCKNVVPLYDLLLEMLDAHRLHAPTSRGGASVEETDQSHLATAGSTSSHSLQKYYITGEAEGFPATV
Summary of the method: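 VM7Luc4E2 cells (endogenous full-length ER-alpha, 4×ERE-luciferase) were precultured 5 days in phenol red-free medium with 10% charcoal-stripped FBS, given 10.0nM ICI-182,780 (final), then treated with compounds at 15 concentrations for 22hr at 37C; luminescence read with ONE-Glo.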

[9] = qHTS assay to identify small molecule agonists or antagonists of the thyroid stimulating hormone receptor (TSHR) signaling pathway - wild type cell line counter screen (AID 1259384)
Summary of the method: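 Counter screen in untransfected Hek293: compounds (15-point titration, triplicate) plus phosphodiesterase inhibitor Ro20-1724 added after 18 h plating; 30 min RT. Intracellular cAMP via competitive d2/cryptate immunoassay, 1 h incubation.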

[10] = biological target: Thyrotropin receptor (Homo sapiens) (UniProt P16473); experiment: qHTS assay to identify small molecule antagonists of the thyroid stimulating hormone receptor (TSHR) signaling pathway (AID 1259385); note: nearly all actives have a fitted effect of over 20% in size
Sequence of Thyrotropin receptor (Homo sapiens) (P16473 whole entry, looked up): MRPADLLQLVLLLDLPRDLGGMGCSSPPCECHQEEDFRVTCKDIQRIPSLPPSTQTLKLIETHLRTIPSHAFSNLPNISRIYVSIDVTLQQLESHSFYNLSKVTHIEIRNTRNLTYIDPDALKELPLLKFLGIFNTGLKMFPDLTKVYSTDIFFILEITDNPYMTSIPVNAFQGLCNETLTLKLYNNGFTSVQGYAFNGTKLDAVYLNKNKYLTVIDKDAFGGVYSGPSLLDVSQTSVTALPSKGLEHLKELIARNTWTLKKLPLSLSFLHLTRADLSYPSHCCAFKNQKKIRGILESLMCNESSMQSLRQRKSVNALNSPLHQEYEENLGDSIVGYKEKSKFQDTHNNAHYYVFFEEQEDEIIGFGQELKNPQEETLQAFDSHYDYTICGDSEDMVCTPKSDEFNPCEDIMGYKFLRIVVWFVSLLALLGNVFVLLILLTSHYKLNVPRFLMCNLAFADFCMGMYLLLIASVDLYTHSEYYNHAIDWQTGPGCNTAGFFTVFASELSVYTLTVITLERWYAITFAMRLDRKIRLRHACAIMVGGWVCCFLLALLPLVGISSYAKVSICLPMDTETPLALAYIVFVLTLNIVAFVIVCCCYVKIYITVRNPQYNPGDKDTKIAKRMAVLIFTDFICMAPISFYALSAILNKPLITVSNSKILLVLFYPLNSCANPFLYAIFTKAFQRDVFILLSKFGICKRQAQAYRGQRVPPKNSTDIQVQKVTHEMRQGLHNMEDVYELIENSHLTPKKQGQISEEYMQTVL
Summary of the method: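 Antagonist mode: compound-treated TSHR-expressing HEK293 cells were stimulated with 1.5 ng/mL TSH (final) in presence of Ro20-1724 for 30 min at RT. HTRF cAMP detection after 1 h; each compound tested at 15 concentrations, triplicate.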

[11] = qHTS assay to identify small molecule agonists of the estrogen receptor alpha (ER-alpha) signaling pathway in the presence of an antagonist - cell viability counter screen (AID 1259386; active = well fitted curve in the direction sought with a large enough effect in the repeat runs; an effect the other way counts as inactive or inconclusive;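 note: series mostly up to about 92 µM; cells exposed to compounds for 22 h at 37 °C before the viability read; nearly all actives have a fitted effect of over 30% in size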)
Summary of the method: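 VM7Luc4E2 cells (endogenous full-length ER-alpha, 4×ERE-luciferase) were held 5 days in phenol red-free medium with 10% charcoal-stripped FBS, plated, then given 10.0nM ICI-182,780 and compounds at 15 concentrations for 22hr at 37C; viability read by CellTiter-Fluor fluorescence.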

[12] = biological target: Progesterone receptor (Homo sapiens) (UniProt P06401); experiment: qHTS assay to identify small molecule agonists of the progesterone receptor (PR) signaling pathway (AID 1346784); note: nearly all actives have a fitted effect of over 30% in size
Sequence of Progesterone receptor (Homo sapiens) (P06401 whole entry, looked up): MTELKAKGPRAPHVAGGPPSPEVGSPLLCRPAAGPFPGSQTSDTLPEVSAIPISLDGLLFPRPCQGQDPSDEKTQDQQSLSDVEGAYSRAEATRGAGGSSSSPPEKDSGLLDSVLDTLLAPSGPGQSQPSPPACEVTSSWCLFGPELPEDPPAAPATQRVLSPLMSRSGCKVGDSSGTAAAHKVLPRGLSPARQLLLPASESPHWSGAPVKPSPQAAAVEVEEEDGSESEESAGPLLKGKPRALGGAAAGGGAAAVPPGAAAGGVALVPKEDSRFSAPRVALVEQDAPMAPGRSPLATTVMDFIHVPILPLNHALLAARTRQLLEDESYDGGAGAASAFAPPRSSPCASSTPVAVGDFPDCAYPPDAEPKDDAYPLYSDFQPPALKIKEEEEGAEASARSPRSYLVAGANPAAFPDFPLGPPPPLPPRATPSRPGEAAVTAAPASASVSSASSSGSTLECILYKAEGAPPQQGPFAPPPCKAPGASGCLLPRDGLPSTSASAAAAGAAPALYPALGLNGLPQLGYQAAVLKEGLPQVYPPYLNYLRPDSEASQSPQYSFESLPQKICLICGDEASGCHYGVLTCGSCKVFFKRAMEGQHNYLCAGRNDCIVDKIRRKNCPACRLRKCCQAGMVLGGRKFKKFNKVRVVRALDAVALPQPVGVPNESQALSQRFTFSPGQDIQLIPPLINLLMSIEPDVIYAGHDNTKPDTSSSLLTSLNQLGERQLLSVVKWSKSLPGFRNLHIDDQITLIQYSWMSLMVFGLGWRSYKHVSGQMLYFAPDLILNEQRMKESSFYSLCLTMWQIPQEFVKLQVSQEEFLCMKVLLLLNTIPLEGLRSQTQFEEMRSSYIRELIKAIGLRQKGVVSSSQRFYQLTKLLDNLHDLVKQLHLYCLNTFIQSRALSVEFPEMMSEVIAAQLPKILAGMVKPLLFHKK
Summary of the method: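 Reporter assay, GripTite PR-UAS-bla HEK 293T cells: 16 hr exposure to DMSO-dissolved compounds at 37C, 5% CO2, in steroid-depleted (2% charcoal-stripped FBS) medium; beta-lactamase measured by FRET fluorescence.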

[13] = biological target: Progesterone receptor (Homo sapiens) (UniProt P06401); experiment: qHTS assay to identify small molecule antagonists of the progesterone receptor (PR) signaling pathway (AID 1346795; active = well fitted inhibition curve with a large enough effect in the signal ratio in the repeat runs, not every such curve was filed as active; the % refers to the signal ratio)
Summary of the method: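 Stimulus R5020 at 1 nM final; cells HEK293T PR-UAS-bla; medium with 2% charcoal-stripped FBS; compound exposure 16 hr at 37C, 5% CO2; detection by FRET beta-lactamase substrate, 2 hr, room temperature.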

[14] = qHTS assay to identify small molecule antagonists of the progesterone receptor (PR) signaling pathway - cell viability counter screen (AID 1346798; active = well fitted curve in the direction sought with a large enough effect in the repeat runs; an effect the other way counts as inactive or inconclusive; note: series mostly up to about 92 µM; nearly all actives have a fitted effect of over 50% in size)
Summary of the method: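 In the same plates used for the beta-lactamase readout, cell viability of compound- and R5020-treated PR-UAS-bla HEK293T cells (16 hr, 37C) was assessed by CellTiter-Glo luminescence.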

[15] = qHTS assay to identify small molecule antagonists of the TGF-beta/Smad signaling pathway - cell viability counter screen (AID 1346824; active = well fitted curve in the direction sought with a large enough effect in the repeat runs; an effect the other way counts as inactive or inconclusive; note: nearly all actives have a fitted effect of over 50% in size)
Summary of the method: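 Cytotoxicity counter-screen run in the same wells as the beta-lactamase Smad reporter read: CellTiter-Glo luminescence after 30 min at room temperature. HEK 293T SBE-bla cells had 5 hr compound exposure at 37 C with TGF-beta1 (0.25 ng/mL stock).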

[16] = qHTS assay to identify small molecule agonists of the TGF-beta/Smad signaling pathway - cell viability counter screen (AID 1346829; active = well fitted curve in the direction sought with a large enough effect in the repeat runs; an effect the other way counts as inactive or inconclusive; note: top concentration of the series differs between compounds; nearly all actives have a fitted effect of over 45% in size)
Summary of the method: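 In parallel with the Smad reporter read, viability of HEK 293T cells stably carrying SBE-bla is quantified by ATP luminescence following 5 hr compound treatment.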

[17] = qHTS assay to identify small molecule agonists of the TGF-beta/Smad signaling pathway (AID 1346859; active = well fitted activation curve with a large enough effect in the signal ratio in the repeat runs, not every such curve was filed as active; the % refers to the signal ratio; note: series mostly up to about 77 µM)
Summary of the method: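 Screening used HEK 293T SBE-bla cells at 4,000/well. Test agents: 5 hr, 37 C. Detection: FRET substrate, 2 hr RT, then excitation 405 nm with emissions at 460 and 530 nm.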

[18] = qHTS assay to identify small molecule agonists of the progesterone receptor (PR) signaling pathway - cell viability counter screen (AID 1346799); note: nearly all actives have a fitted effect of over 45% in size
Summary of the method: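 Multiplexed viability read: CellTiter-Glo luminescence, 30 min RT, following LiveBLAzer FRET measurement on PR-UAS-bla HEK293T cells exposed to compounds 16 hr.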

[19] = biological target: Thyrotropin-releasing hormone receptor (Homo sapiens) (UniProt P34981); experiment: qHTS assay to identify small molecule antagonists of the thyrotropin-releasing hormone receptor (TRHR) signaling pathway (AID 1346877; active = well fitted inhibition curve with a large enough effect in the repeat runs, not every such curve was filed as active; note: series mostly up to about 51 µM)
Sequence of Thyrotropin-releasing hormone receptor (Homo sapiens) (P34981 whole entry, looked up): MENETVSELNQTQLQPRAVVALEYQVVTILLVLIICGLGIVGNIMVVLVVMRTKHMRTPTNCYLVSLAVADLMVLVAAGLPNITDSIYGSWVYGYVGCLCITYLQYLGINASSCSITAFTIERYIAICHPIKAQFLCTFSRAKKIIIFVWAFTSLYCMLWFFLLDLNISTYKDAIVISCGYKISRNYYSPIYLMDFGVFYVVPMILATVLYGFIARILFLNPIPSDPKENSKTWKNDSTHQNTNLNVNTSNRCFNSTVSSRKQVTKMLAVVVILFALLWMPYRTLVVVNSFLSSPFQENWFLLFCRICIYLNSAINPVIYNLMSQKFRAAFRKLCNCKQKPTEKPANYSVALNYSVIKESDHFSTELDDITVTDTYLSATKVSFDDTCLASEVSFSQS
Summary of the method: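 TRHR-expressing HEK293 cells were seeded, cultured 18 h at 37 °C, then loaded with calcium dye for 2 h. Compounds were pre-incubated 5 min at room temperature before 1 nM TRH (final) was added, and kinetic fluorescence was recorded for 3 min.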

[20] = biological target: Androgen receptor (Homo sapiens) (UniProt P10275); experiment: qHTS assay to identify small molecule agonists of the androgen receptor (AR) signaling pathway in the presence of an antagonist (AID 1259381); note: nearly all actives have a fitted effect of over 15% in size
Sequence of Androgen receptor (Homo sapiens) (P10275 whole entry, looked up): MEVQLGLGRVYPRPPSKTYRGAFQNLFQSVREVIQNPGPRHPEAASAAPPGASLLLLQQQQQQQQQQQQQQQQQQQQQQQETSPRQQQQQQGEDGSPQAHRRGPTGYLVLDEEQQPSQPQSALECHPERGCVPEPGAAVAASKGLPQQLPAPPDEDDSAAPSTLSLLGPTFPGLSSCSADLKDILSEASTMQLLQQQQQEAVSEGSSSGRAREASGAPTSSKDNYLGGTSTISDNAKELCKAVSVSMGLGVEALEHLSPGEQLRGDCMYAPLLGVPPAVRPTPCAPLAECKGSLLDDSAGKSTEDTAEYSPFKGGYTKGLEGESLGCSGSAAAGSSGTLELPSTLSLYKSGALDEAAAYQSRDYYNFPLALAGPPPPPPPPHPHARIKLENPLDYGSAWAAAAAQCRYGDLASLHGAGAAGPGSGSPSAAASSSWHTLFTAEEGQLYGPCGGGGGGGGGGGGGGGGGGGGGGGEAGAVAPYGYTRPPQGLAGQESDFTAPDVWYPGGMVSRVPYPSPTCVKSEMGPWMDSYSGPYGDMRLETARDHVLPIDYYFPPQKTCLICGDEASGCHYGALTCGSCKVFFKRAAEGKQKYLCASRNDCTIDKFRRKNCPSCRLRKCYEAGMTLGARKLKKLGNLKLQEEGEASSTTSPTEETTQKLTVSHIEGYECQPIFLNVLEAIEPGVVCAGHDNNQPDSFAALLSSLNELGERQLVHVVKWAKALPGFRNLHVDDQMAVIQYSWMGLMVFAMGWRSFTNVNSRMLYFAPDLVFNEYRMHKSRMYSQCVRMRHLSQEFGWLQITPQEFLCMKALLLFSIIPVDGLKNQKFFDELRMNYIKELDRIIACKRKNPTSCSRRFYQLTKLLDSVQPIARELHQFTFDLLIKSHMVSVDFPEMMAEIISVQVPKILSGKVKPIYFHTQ
Summary of the method: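 MDA-kb2 human breast carcinoma cells carrying an MMTV-luciferase reporter (AR- and GR-responsive) were treated with compounds at 15 concentrations plus 3.0uM final nilutamide for 16hr at 37C without CO2; luminescence was read after ONE-Glo addition.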

Row | Compound | outcome [1] | Potency [2] | outcome [3] | outcome [4] | Potency [5] | Potency [6] | Potency [7] | Potency [8] | outcome [9] | Potency [10] | Potency [11] | Potency [12] | Potency [13] | Potency [14] | Potency [15] | outcome [16] | outcome [17] | Potency [18] | outcome [19] | Potency [20]
1 | O=C1NC(=O)[C@@]2(CCOc3ccc(F)cc32)N1 | inactive | inactive | inactive | inactive | inactive | inactive | inactive | inactive | inactive | inactive | inactive | inactive | inactive | inactive | inactive | inactive | inactive | – | – | –
2 | O=c1n(CCO)c(=O)n(CCO)c(=O)n1CCO | inactive | inactive and 27.3 µM (active) | inactive | inactive | inactive | inactive | inactive | inactive | inactive | inactive | inactive | inactive | inactive | – | inactive | inactive | inactive | inactive | inactive | –
3 | CC(NC(CCc1ccccc1)C(=O)O)C(=O)N1C(=O)N(C)CC1C(=O)O (centres undefined) | inactive | inactive | inactive | inactive | inactive | inactive | inactive | – | inactive | inactive | – | inactive | inactive | inactive | inactive | inactive | inactive | inactive | inactive | inactive
4 | NS(=O)(=O)c1cc2c(cc1Cl)NC(C1CC3C=CC1C3)NS2(=O)=O (centres undefined) | inactive | inactive | inactive | inactive | inactive | inactive | inactive | inactive | – | – | inactive | inactive | inactive | inactive | inactive | inactive | inactive | inactive | inactive | inactive
5 | CC(C)CCCC(C)N (centres undefined) | inactive | inactive | inactive | inactive | inactive | inactive | inactive | inactive | inactive | inactive | inactive | inactive | – | inactive | inactive | inactive | inactive | inactive | inactive | –
6 | CC/C=C\CCOC(C)=O | inactive | inactive | inactive | inactive | inactive | inactive | inactive | inactive | inactive | inactive | inactive | inactive | inactive | inactive | inactive | inactive | inactive | inactive | – | –
7 | CCOC(=O)[C@H](CCc1ccccc1)N[C@@H](C)C(=O)N1[C@H](C(=O)O)C[C@@H]2CCC[C@@H]21 | inactive | inactive | inactive | inactive | inactive | inactive | inactive | inactive | inactive | inactive | inactive | inactive | inactive | inactive | inactive | – | inactive | inactive | inactive | –
8 | NS(=O)(=O)c1cc(C(=O)NN2C[C@H]3[C@H]4CCC(C4)[C@H]3C2)ccc1Cl | inactive | inactive | inactive | inactive | inactive | inactive | inactive | inactive | inactive | inactive | inactive | inactive | inactive | inactive | inactive | inactive | inactive | – | inactive | inactive
